From PubChem BioAssay AID720526 (National Center for Advancing Translational Sciences (NCATS), 2013)
Results filed as inconclusive are left out. Activity calls are given as the source filed them. Calls follow the shape of the dose curve; as a rule, active = well fitted activation curve with a large enough effect; inconclusive = small, poorly fitted or top-dose-only effect; inactive = no such curve, though single readings can be large or run the other way.

assay: qHTS Assay for NPC1 Promoter Activators: Hit Validation Using Renila Luciferase Read-Out for NPC1; conditions: Huh7 NPC1 promoter-luciferase reporter, luminescence, 24 h; series mostly up to 76.9 µM
How it was run: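 Luciferase reporter read-out: promoter activation measured by luminescence after 10 min with detection reagent at room temperature. Cells were Huh7 with a stable NPC promoter-luciferase construct, treated 24 h at 37 deg C.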
Potency is read from the fitted curve at half-maximal effect.

Potency, active:
CCCCCCOc1ccc(OC(=O)c2cccnc2)cc1 1.84 µM
O=C(CSc1nccn1Cc1ccco1)Nc1ccccc1F 36.8 µM
O=C(O)C1=CC[C@@H](c2ccc(Cl)cc2)N(S(=O)(=O)c2ccc(Cl)cc2)[C@H]1c1ccccc1 14.6 µM

Potency, inactive:
CC1=C(C(=O)OC2CCCC(C)C2)C(c2ccccc2)NC(=O)N1 (stereo not drawn)
O=C(N/N=C/c1ccc(-c2ccc(Br)cc2)o1)c1ccc2c(c1)OCO2
CCC1CCCCN1CCCNC(=O)c1ccc2nc(N3CCCCC3)sc2c1 (stereo not drawn)
COc1ccc(S(=O)(=O)NC(C(=O)NCCc2ccccn2)C(C)C)cc1 (stereo not drawn)
Cc1cc(C)cc(N(CC(=O)NC2CCCC2)C(=O)CNC(=O)c2ccco2)c1
O=C(NCCc1ccccc1)c1cc2ncc(Br)cn2n1
Nc1nc(SCCO)[nH]c(=O)c1NC(=O)c1ccco1
CCOC(=O)c1cc2sccc2n1CC(=O)N1CCCc2ccccc21
CC(Sc1ncnc2c1cnn2-c1ccccc1)C(=O)Nc1ccc(N2CCOCC2)cc1 (stereo not drawn)
COc1ccc(NC(=O)CCCN2C(=O)C(c3ccccc3)Oc3cccnc32)cc1OC (stereo not drawn)
CC1CN(C(=O)c2ccncc2)CC(C)O1 (stereo not drawn)
O=C(NC(=S)Nc1ccc(CN2CCCCC2)cc1)c1cc2ccccc2o1
Cc1nn(CCCC(=O)NCc2ccc(F)cc2)c(C)c1[N+](=O)[O-]
FC(F)(F)c1ccc(Nc2nnnc3ccccc23)cc1
COCCNC(=O)Cn1nc(-c2ccccc2)c2ccccc2c1=O
CCOc1ccc(CNC(=O)C2CCCN(S(C)(=O)=O)C2)cc1OC (stereo not drawn)
COc1ccc(-n2c(N)c(C(=O)NCc3ccco3)sc2=S)cc1
Cc1ccc(NC(=O)COC(=O)C2C3CC4OC(=O)C2C4C3)cc1Cl (stereo not drawn)
COC(=O)c1cn(NC(=O)C2CCCCC2)c(=O)c2ccccc12
CCC(=O)Nc1cc(-c2cc3ccccc3oc2=O)ccc1OC
O=C(CCS(=O)(=O)c1ccccc1)Nc1ccc(-c2nc3ccccc3s2)cc1
COc1cccc(C2Nc3ccccc3NC3=C2C(=O)CC(C)(C)C3)c1 (stereo not drawn)
Cc1nc(SCC(=O)NC(=O)NC(C)(C)C)nc(C)c1C
NC(=O)C1(NC(=O)[C@@H]2CC3(CC(c4cccc(NC(=O)[C@@H]5CCC(=O)N5)c4)=NO3)CN2C(=O)c2ccccc2)CC1 (stereo partly drawn)
Cc1cccc(C)c1NC(=O)Nc1cccs1
CC(=O)Nc1ccc(NC(=O)COc2ncnc3ccccc23)cc1
CC1CCCN(S(=O)(=O)c2ccc(C(=O)Nc3nnc(-c4ccncc4)o3)cc2)C1 (stereo not drawn)
CC(C)(C)C(=O)NC(=S)Nc1ccccc1F
Cc1cccc(N2CCN(C(=S)c3ccccc3)CC2)c1
Fc1ccc(-c2nc3nc4ccccc4nc3n2Cc2ccco2)cc1
N#C/C(=N\Nc1ccc(Cl)cc1)C(=N)N1CCCCC1
Nc1c(N(CCO)C(=O)/C=C/c2ccco2)c(=O)[nH]c(=O)n1Cc1ccccc1
NC(=O)C(=O)NN=C1C2CC3CC(C2)CC1C3
OCCC1CN(Cc2nc3ccccc3s2)CCN1C1CCCC1 (stereo not drawn)
CC(Sc1nnc(C(F)(F)F)n1C)C(=O)Nc1ccc(S(N)(=O)=O)cc1 (stereo not drawn)
